{"source": "PubChem BioAssay AID540335", "about": "(Broad Institute, 2011)", "note": "Among all 1,300 compounds or so, about 270 (21%) were called active. These entries were drawn from the full list. Potency and affinity values are given separately. A number with no mark means an inactive call.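 Rule for the calls: active = dose-dependent rise or fall in viability, either side of zero, with half-maximal concentration at or below a set limit; inconclusive = flat curve at 30 to 70% viability loss, or poor fit; inactive = flat within 30% either way, or potency beyond limit.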", "data": [{"assay": "proliferation inhibition in MITF-low A375 cells – cell-based, cherry-pick samples, set 2, counter-screen for MITF modulator project, dose response (AID 540335);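 note: A375 human melanoma cells which do not depend on MITF; 0% = median of neutral control wells and 100% = double that signal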", "conditions": "CellTiter-Glo ATP luminescence, 24 h; series mostly up to 35 µM; activity change, negative = decreased viability: at the top concentration", "units": {"activity change, negative = decreased viability": "%"}, "values": [{"smiles": "CN1CCN(C2=C(NS(=O)(=O)c3cccs3)C(=O)c3ccccc3C2=O)CC1", "activity change, negative = decreased viability": -13.3}, {"smiles": "COc1ccc2nc(C)cc(NCc3cccc(C(F)(F)F)c3)c2c1", "activity change, negative = decreased viability": -29.6}, {"smiles": "O=C1C=CC(=C(c2ccc(O)cc2)c2ccc(O)cc2)C=C1", "activity change, negative = decreased viability": -22.9}, {"smiles": "CC(C)(C)C(=O)/C(=C/c1ccncc1)n1cncn1", "activity change, negative = decreased viability": 7.09}, {"smiles": "O=C(Nc1ccc2oc(-c3cccnc3)nc2c1)c1ccc([N+](=O)[O-])o1", "activity change, negative = decreased viability": -6.09}, {"smiles": "CC(=O)Nc1ccc(NC(=O)c2nc(S(=O)(=O)Cc3ccccc3)ncc2Cl)cc1", "activity change, negative = decreased viability": -26.8}, {"smiles": "COc1ccccc1NC(=O)c1nc(S(=O)(=O)Cc2ccccc2)ncc1Cl", "activity change, negative = decreased viability": -24.6}, {"smiles": "Cc1ccc(C(=O)c2cccc(N)c2)cc1C", "activity change, negative = decreased viability": 11.7}, {"smiles": "COc1cc(NC(=O)COc2cc(O)c3c(c2)OC(C)(C)CC3=O)cc(OC)c1OC", "activity change, negative = decreased viability": -22.9}, {"smiles": "O=C(CCl)Nc1cccc(S(=O)(=O)N2CCCCCC2)c1", "activity change, negative = decreased viability": -32}, {"smiles": "Cc1cc(/C(N)=N/OC(=O)c2ccc(Cl)cc2)no1", "activity change, negative = decreased viability": 7.61}, {"smiles": "CCCCN1CCc2c1nc1ccc(Br)cc1c2N", "activity change, negative = decreased viability": -11.7}, {"smiles": "O=C(COC(=O)c1ccccc1C(=O)c1ccc(Cl)c([N+](=O)[O-])c1)NC1CC1", "activity change, negative = decreased viability": 16.1}, {"smiles": "CCOc1ccc(-c2ccc(SC)nn2)cc1", "activity change, negative = decreased viability": -38.4}, {"smiles": "Cc1ccc(C(=O)N/N=C\\c2ccc([N+](=O)[O-])s2)cn1", "activity change, negative = decreased viability": -30.2}, {"smiles": "CCN(CC)CCNC(=O)C1CCN(S(=O)(=O)c2c(C)noc2/C=C/c2ccccc2F)CC1", "activity change, negative = decreased viability": -10.5}, {"smiles": "Cc1cc(C)cc(OCC(=O)N/N=C/c2ccc([N+](=O)[O-])o2)c1", "activity change, negative = decreased viability": -0.821}, {"smiles": "N=c1n(CCN2CCCC2)c2ccccc2n1CC(O)c1ccc(Cl)c(Cl)c1", "note": "(centres undefined)", "activity change, negative = decreased viability": -89.6}, {"smiles": "O=C(CNc1cccc2ccccc12)N/N=C/c1ccc([N+](=O)[O-])o1", "activity change, negative = decreased viability": -18.9}, {"smiles": "Cc1ccccc1C(=O)N/N=C/c1ccc([N+](=O)[O-])s1", "activity change, negative = decreased viability": -20.2}, {"smiles": "Cc1cc2ncn(/N=C/c3ccc([N+](=O)[O-])o3)c2cc1C", "activity change, negative = decreased viability": -15.1}, {"smiles": "O=C(N/N=C/c1ccc([N+](=O)[O-])o1)c1cc2ccccc2o1", "activity change, negative = decreased viability": -33.2}, {"smiles": "CC1(C(=O)N/N=C/c2ccc([N+](=O)[O-])o2)CC1(Br)Br", "note": "(centres undefined)", "activity change, negative = decreased viability": -10.2}, {"smiles": "CCOC(=O)CCc1ccc(NC(=O)/C=C/c2ccc([N+](=O)[O-])o2)cc1", "activity change, negative = decreased viability": -26.9}, {"smiles": "CC(C)n1cc(/C=C/c2cc[n+](C)cc2)c2ccccc21", "activity change, negative = decreased viability": -9.9}, {"smiles": "CCOc1ccc(-n2c(C)cc(C(=O)CCl)c2C)cc1", "activity change, negative = decreased viability": -8.17}, {"smiles": "COc1ccc(-n2c(C)cc(C(=O)CCl)c2C)cc1", "activity change, negative = decreased viability": -8.15}, {"smiles": "O=C(Nc1ccc2nc3n(c(=O)c2c1)CCCCC3)c1cc([N+](=O)[O-])ccc1F", "activity change, negative = decreased viability": 47.5}, {"smiles": "CCOC(=O)c1nnn(-c2ccc([N+](=O)[O-])cc2[N+](=O)[O-])c1C", "activity change, negative = decreased viability": -24.6}, {"smiles": "Cc1ccc(NC(=O)CCl)cc1S(=O)(=O)N1CCCCCC1", "activity change, negative = decreased viability": -23.1}, {"smiles": "O=C(Nc1ccc(-c2nc3ncccc3o2)cc1)c1ccc([N+](=O)[O-])o1", "activity change, negative = decreased viability": -6.72}, {"smiles": "CCN(CC)CCn1nc2c3c(cccc3c1=O)-c1ccccc1-2", "activity change, negative = decreased viability": -17.6}, {"smiles": "Cc1ccc(NC(=O)CN(C)C(=O)Cn2ncc(Cl)c(Cl)c2=O)cc1", "activity change, negative = decreased viability": 69.3}, {"smiles": "COc1cc(C2C(C#N)=C(N)Oc3cc4c(cc32)OCO4)cc(OC)c1OC", "note": "(centres undefined)", "activity change, negative = decreased viability": 8.17}]}]}
